The whole screen tested about 53,000 sequences, of which about 3,700 (7%) were called active.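 The calls were made as follows: active = gene knockdowns whose robust z-score for IL-1 alpha signal is at least 2 or at most -2, so actives lie on both sides; inactive = the rest.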 The entries come from a sample that favours actives as a whole.

Z-score data for 69 sequences are collected here from PubChem BioAssay AID1508600 (Functional Genomics Laboratory (NCATS/FGL), 2020).

A short description of the assay: Components of the Cytosolic LPS Sensing Pathway: Gene Identification via Genome-wide siRNA Screen.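 Also: robust z of the log signal after scaling to non-targeting control siRNA wells of the plate.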 As to conditions: RAW264.7 macrophages, IL-1a HTRF, actives lie on both sides, screened at 100 nM (by protocol), cells primed 5 h with Pam3CSK4 first. In outline:
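RAW264.7 mouse macrophages reverse-transfected with single siRNAs (100 nM final) for 48h, primed with Pam3CSK4 for 5 hours, then transfected with LipidA for 24 hour. Supernatant IL-1a read by HTRF; values normalized to negative-control median, log-transformed robust z-scores.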
For orientation: TR-FRET usually uses a lanthanide donor and a delayed reading to cut background.
Regarding GGCAUUUGCACAGUUUAUGTT against Upp2, the z-score was -1.42 (inactive). To GGUGCUUAUACUUCUUUGUTT against Sgcz belongs -2.42 (active). To GGAAUAUGAGAAAAUGAGCTT against Ctsc belongs 0.239 (inactive); to GGACAACAGUGGAAGGCUCTT against Serpinb1a, 0.841 (inactive).

As for GCUACGUUUUUUACCUCCATT against Bak1, the z-score was 0.0106 (inactive).

Take GGUUUUAUCUCUUGUGCCCTT against Myl10: the z-score was -0.565 (inactive). To CCCUUCUCUGAGACAACACTT against Tcirg1 belongs 1.42 (inactive). Regarding GCCCAUGUGUAAUACAUUUTT against Prps1, the z-score is 0.789 (inactive). To GGGCUAUUAAAUGAUUUCATT against Pax1 belongs 5 (active); to GGAAGUUUUGGGAGUGUGUTT against Map3k20, -1.08 (inactive); to GCUCCAACAAGGCAUAAAATT against Dis3, -1.71 (inactive).

As for GGCAGAGAAAAGGACCUUUTT against Mcts2, the z-score was -1.32 (inactive). As for GGAGGUCAGACCAGUUUACTT against Htr3b, the figure is 2.15 (active); as for GGGACUUGUCCAUCCUUUUTT against Qrfprl, -1.71 (inactive); as for GGCAUACCGAAAGUUAGCCTT against Dnaja2, -0.724 (inactive). Regarding GCCUGUAGCAGAGAACUUUTT against Tmem59l, the z-score is 1.1 (inactive). For the sequence GCGGCAUCUACUUAAUAUGTT against Acer2, the z-score is 2.12 (active). With GGUUGACCCACUGAAAAUUTT against Marveld1, the z-score was -0.112 (inactive). Regarding CCUCAUGGUGAUGAUAUCCTT against Taar6, the z-score is -1.35 (inactive). As to GGACCUCAUCUACAGAAUGTT against Tssk1, the z-score is 0.878 (inactive). For GCAUUUGUACAUUGUGACUTT against Ces5a, the z-score is -2.28 (active). To GGCAGAAGCCUAAAACGGUTT against Nudt2 belongs 0.00394 (inactive); to GGAGAGCCUUAUUCAUCGCTT against H2-DMb2, -0.0566 (inactive). To GGAAAGAGAUUCUCUUCUATT against Nsun2 belongs -1.2 (inactive); to GGCUCAAGAAAGUGAAUGATT against Myog, -1.14 (inactive). Turning to GGAAGCACGUUGGAAGGAUTT against Olfr845, the z-score is 0.461 (inactive).

Turning to GGGACUCUUCACUUGAAAUTT against Ccl3, the z-score was -3.8e-05 (inactive). To GGAAAGAUUCCGAACAAUUTT against Rab8b belongs 2.12 (active); to GGAAGAAGCUCUAUGCUGATT against Fbxo9, -0.589 (inactive); to GUAUUAUAGACACCUUGCATT against Phip, -0.835 (inactive). To GGUCAUAGCUGGAUUCCUUTT against Olfr1453 belongs -1.47 (inactive); to CGAGCAAUGUUAAAAAUGATT against Slain2, -0.993 (inactive); to GGAGUCACCAGACUUGUGUTT against Svs3b, 0.637 (inactive).

GGGCAGCAAAGAAUUAACUTT against Ptpmt1: the z-score was -0.619 (inactive). To CGUAUAAUAACUCCUUAUCTT against Hoxa1 belongs 2.17 (active). As to GGUGAUGGUGUAAAAUACATT against Dab2, the z-score was 4.98 (active). For the sequence GGAGACUUCAGUGCCUCUUTT against Slc16a11, the z-score is 2.45 (active).

With GGCUGAAGAGAUUGUCAAUTT against Aars, the z-score was -0.392 (inactive). Regarding GGCUGGAUUAUUUUUUCUUTT against Usp4, the z-score was 0.921 (inactive). Take GGUUAUCCGUGGUAACCAUTT against Taok3: the z-score was 0.78 (inactive). To GGAAGAACGACAAGAACAUTT against Tgfbr2 belongs 1.02 (inactive); to “GCAGUUGGUAUUGUUAACUTT against Maml1”, -0.0252 (inactive); to GGGUCUACAAUCACCAGACTT against Wnt10a, 1.15 (inactive). For the sequence GGGCCACUGCCAAAUACUATT against 2510009E07Rik, the z-score is 3.33 (active). To “GCUCAUCCAUUACGAGUUGTT against Dusp18” belongs 0.878 (inactive); to GGAUCUCAAUGUUCACUUGTT against Bpifb2, -0.817 (inactive); to GGGAAAAUAUCAAGUGUAGTT against Tmem60, 0.567 (inactive). For the sequence GGGUAUAUAAGCAGCACCATT against Rdh9, the z-score is 0.736 (inactive). Consider GGAUGAUGUUCCCAUGCAATT against Cdca7l, for which the z-score was -0.45 (inactive).

On to GGAGGACUUUCAGUUAUAUTT against Ogfod3, for which the z-score is 1.32 (inactive). To CGAGCUAUACGGAAAAAAATT against Efcab12 belongs -1.03 (inactive); to GGUCCACAGUACCACAUAATT against Tespa1, -3.2 (active). For GGUCUUGGUCCCUGAGAAATT against Ddit4l, the z-score was 0.23 (inactive). In the case of GGCUGAAAAUAUUUUCAGATT against Garnl3, the z-score is -0.1 (inactive). As for GGAGUUCUUCACGCGUAACTT against G6pd2, the figure is 0.599 (inactive); as for GCUCCGUAAGAAGUCUCGUTT against Dhx16, -0.676 (inactive). On to GGCAUAAACCUUCUUGCUCTT against Ccl22, for which the z-score was -0.221 (inactive). Take GGUAUUCUUCCUCCAUGGGTT against Olfr638: the z-score is -3.22 (active). Consider CCUGACAGUAGUUACUAUUTT against Olfr1154, for which the z-score is -0.945 (inactive). For the sequence GCUGUUACUCAGCAGAGAGTT against Bach2, the z-score is -1.02 (inactive). Take CCACAAGCAGUGCUCUUUCTT against Cyp3a13: the z-score was -2.08 (active).

Consider CCCACCAGAUUUCUACACCTT against Vsig2, for which the z-score is -2 (inactive).

Consider CCUCUCUUUAACAGGUCACTT against 1700034H15Rik, for which the z-score is 1.35 (inactive). To GGUUUAUGGAGCAAGUGAUTT against Actr3 belongs -2.07 (active); to GGAGAAGAUUCCAGAAGCCTT against Tcf15, -1.42 (inactive); to GGAGUACUUUGGAAUAGCATT against Frmd4a, -0.467 (inactive). Turning to GGAUAGUUUUGUGUUUGAUTT against Gab2, the z-score was 0.932 (inactive). To GGACAUUAGGAAAUUAGAUTT against Ppp3cc belongs -0.404 (inactive); to CCAGUGGUCAUUCUUGUCUTT against Olfr1076, 0.314 (inactive).
